Measured values published in the supplement of paper PMC6522484.
± gives the standard deviation of the averaged measurements.

Assays:
[1] = system: DLD1; assay: cell viability (CellTiter-Glo) relative to plate median (fraction of plate median); higher = more viable cells; details: 10 µM, treatment time 24 h
In short: (§1)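 Kinase inhibitor library compounds were added at a final 10 µM for 24 h to colorectal cancer cells in 384-well plates, 24 h after seeding. The cells stably expressed lentiviral TCF/Wnt firefly luciferase reporters. Firefly luciferase and CellTiterGlo luminescence came from parallel plates, and each well was normalised to its plate median (webcellHTS2, additive, untransformed), averaged over two independent replicates.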

[2] = system: HCT116; assay: as above; details: 10 µM; treatment time 24 h; reporter: TCF4/Wnt
In short: as §1

[3] = system: SW480; assay: as above; details: 10 µM; treatment time 24 h; reporter: 7TFP
In short: as §1

[4] = system: DLD1; assay: TCF/Wnt firefly luciferase reporter signal relative to plate median (fraction of plate median); higher = higher Wnt reporter signal; details: 10 µM, treatment time 24 h
In short: as §1

[5] = system: HCT116; assay: as above; details: 10 µM; treatment time 24 h; reporter: TCF4/Wnt
In short: as §1

[6] = system: SW480; assay: as above; details: 10 µM; treatment time 24 h; reporter: 7TFP
In short: as §1

Compound	cell viability ([1]; reporter: 7TFP)	cell viability ([1]; reporter: TCF4/Wnt)	cell viability [2]	cell viability [3]	TCF/Wnt firefly luciferase reporter signal ([4]; reporter: 7TFP)	TCF/Wnt firefly luciferase reporter signal ([4]; reporter: TCF4/Wnt)	TCF/Wnt firefly luciferase reporter signal [5]	TCF/Wnt firefly luciferase reporter signal [6]
Cc1ccc(NC(=O)c2ccc(CN3CCN(C)CC3)cc2)cc1Nc1nc(-c2cccnc2)cs1 [Masitinib (AB1010)]	0.896 ± 0.073	1 ± 0.037	0.969 ± 0.037	0.993 ± 0.053	0.821 ± 0.019	1.25 ± 0.078	0.632 ± 0.1	1.01 ± 0.071
O=c1c(O)c(-c2ccc(O)c(O)c2)oc2cc(O)cc(O)c12 [Quercetin (Sophoretin)]	1.19 ± 0.035	1.02 ± 0.046	1.23 ± 0.092	0.92 ± 0.013	1.07 ± 0.014	1.04 ± 0.035	1.16 ± 0.071	0.978 ± 0.073
Oc1c2ccccc2c2c3c(cccc13)N=N2	1.06 ± 0.099	1.01 ± 0.016	1.12 ± 0.021	0.931 ± 0.016	1.07 ± 0.14	1.18 ± 0.014	1.34 ± 0.23	1.06 ± 0.021
CC1(COc2ccc3c(c2)ncn3-c2ccc3cccc(N4CCC(N)CC4)c3n2)COC1	0.975 ± 0.02	1.14 ± 0.11	0.536 ± 0.13	1.02 ± 0.014	1.48 ± 0.25	1.73 ± 0.064	0.288 ± 0.11	1.64 ± 0.014
CN1CCN(c2nc(C3=C(c4c[nH]c5ccccc45)C(=O)NC3=O)c3ccccc3n2)CC1 [Sotrastaurin (AEB071)]	1.08 ± 0.092	1.045 ± 0.0071	1.03 ± 0.13	0.914 ± 0.1	1.54 ± 0.05	1.52 ± 0.28	1.33 ± 0.83	0.983 ± 0.63
COc1cc(Nc2ncc3c(n2)-c2ccc(Cl)cc2C(c2c(F)cccc2OC)=NC3)ccc1C(=O)O [MLN8237 (Alisertib)]	0.987 ± 0.047	0.95 ± 0.067	0.954 ± 0.12	0.943 ± 0.014	1.08 ± 0.014	1.16 ± 0.16	1.01 ± 0.12	0.974 ± 0.066
COc1cc2/c(=N/c3ccc(Br)cc3F)nc[nH]c2cc1OCC1CCN(C)CC1 [Vandetanib (Zactima)]	0.921 ± 0.18	1.08 ± 0.057	1.14 ± 0.085	1.2 ± 0.035	0.9625 ± 0.0035	0.773 ± 0.093	0.916 ± 0.081	1.2 ± 0.092
COc1cc2nccc(Oc3ccc(NC(=O)C4(C(=O)Nc5ccc(F)cc5)CC4)cc3)c2cc1OC [XL-184 free base (Cabozantinib)]	1 ± 0.08	1.02 ± 0.05	1.095 ± 0.0071	0.9465 ± 0.0035	1.14 ± 0.14	0.846 ± 0.078	1.05 ± 0.23	1.03 ± 0.1
CCCS(=O)(=O)Nc1ccc(F)c(C(=O)c2c[nH]c3ncc(Cl)cc23)c1F	1.03 ± 0.08	0.942 ± 0.074	1.12 ± 0.071	0.837 ± 0.013	0.775 ± 0.33	0.746 ± 0.1	1.05 ± 0.11	0.786 ± 0.067
O=C(Nc1cccc(Nc2ncc(Br)c(NCCc3cnc[nH]3)n2)c1)N1CCCC1	1.07 ± 0.05	1.02 ± 0.071	0.932 ± 0.016	1.16 ± 0.05	1.74 ± 0.31	1.39 ± 0.38	1.97 ± 0.11	1.33 ± 0.13
CCN(CC)CCCCNc1ncc2cc(-c3cc(OC)cc(OC)c3)c(NC(=O)NC(C)(C)C)nc2n1	0.835 ± 0.052	1.01 ± 0.028	1.055 ± 0.0071	1.1 ± 0.071	0.702 ± 0.073	0.698 ± 0.073	0.781 ± 0.058	1.04 ± 0.18
FC(F)(F)c1ccc(/C=C/c2nc(COc3ccc(CCCCn4ccnn4)cc3)co2)cc1 [Mubritinib (TAK 165)]	0.979 ± 0.03	0.946 ± 0.09	0.771 ± 0.032	0.911 ± 0.1	1 ± 0.094	0.984 ± 0.023	0.639 ± 0.23	0.816 ± 0.49
N#Cc1c(O)c2c(-c3ccc(-c4ccccc4O)cc3)csc2[nH]c1=O	1.13 ± 0.014	1.13 ± 0.071	1.25	0.922 ± 0.052	1.03 ± 0.014	0.96 ± 0.2	1.08 ± 0.064	0.976 ± 0.16
NC(=O)Nc1sc(-c2ccc(F)cc2)cc1C(N)=O	0.951 ± 0.033	0.93 ± 0.075	1.1 ± 0.085	1.1 ± 0.014	0.669 ± 0.03	1.16 ± 0.18	1.39 ± 0.2	1.38 ± 0.057
CC(C)(C)c1nc(-c2cccc(NS(=O)(=O)c3c(F)cccc3F)c2F)c(-c2ccnc(N)n2)s1	1 ± 0.051	0.981 ± 0.042	1.055 ± 0.0071	1.06 ± 0.064	1.18 ± 0.071	1.05 ± 0.05	0.931 ± 0.47	1.75 ± 0.014
CN(C)C/C=C/C(=O)Nc1cc2c(Nc3ccc(F)c(Cl)c3)ncnc2cc1O[C@H]1CCOC1 [Afatinib (BIBW2992)]	0.916 ± 0.074	0.843 ± 0.0092	0.635 ± 0.19	1.18 ± 0.042	0.292 ± 0.089	0.407 ± 0.0014	0.131 ± 0.091	0.447 ± 0.19
CO[C@@H](C(=O)N1Cc2[nH]nc(NC(=O)c3ccc(N4CCN(C)CC4)cc3)c2C1)c1ccccc1	1.09 ± 0.11	1.12 ± 0.071	0.823 ± 0.29	1.1 ± 0.042	1.23 ± 0.064	1.41 ± 0.014	0.388 ± 0.019	0.656 ± 0.083
CCOc1ccn(-c2ccc(F)cc2)c(=O)c1C(=O)Nc1ccc(Oc2ccnc(N)c2Cl)c(F)c1	0.97 ± 0.071	0.971 ± 0.056	1.16 ± 0.014	0.991	0.983 ± 0.12	0.893 ± 0.12	1.19 ± 0.23	0.978 ± 0.031
Nc1ncnc2c1c(-c1cnc3[nH]ccc3c1)nn2C1CCCC1	0.8 ± 0.14	0.862 ± 0.063	0.489 ± 0.15	0.967 ± 0.15	0.322 ± 0.033	0.51 ± 0.084	0.21 ± 0.035	0.562 ± 0.064
CC[C@@H]1C(=O)N(C)c2cnc(Nc3ccc(C(=O)NC4CCN(C)CC4)cc3OC)nc2N1C1CCCC1	0.736 ± 0.16	0.863 ± 0.04	0.56 ± 0.13	0.897 ± 0.067	1.97 ± 0.2	2.25 ± 0.078	0.983 ± 0.93	1.36 ± 0.48
CCN1CCN(Cc2ccc(-c3cc4c(N[C@H](C)c5ccccc5)ncnc4[nH]3)cc2)CC1	0.92 ± 0.15	0.999 ± 0.1	0.938 ± 0.0014	1.115 ± 0.0071	0.905 ± 0.011	0.852 ± 0.22	1.08 ± 0.085	1.24 ± 0.057
CC(C)c1cnn2c(NCc3ccccc3)cc(NCCCCCCN)nc12	1 ± 0.067	0.969 ± 0.073	1 ± 0.055	0.921 ± 0.041	1.27 ± 0.11	1.52 ± 0.028	0.988 ± 0.14	1.2 ± 0.17
